From PubChem BioAssay
Mtb hypoxia rep = inhibitors of hypoxia-regulated fluorescent reporter in Mycobacterium tuberculosis. M. tuberculosis hypoxia-regulated fluorescent reporter, fluorescence. fluorescence inhibition, % (test concentration not listed). 300,000 compounds, 0.1% hits; in the data active = fluorescence inhibition mostly above about 23%, no sharp cut-off; inactive = mostly below about 17%
PrP 5UTR inh = inhibition of PrP 5' UTR reporter expression; 340,000 compounds, 0.35% hits; inhibition, % (test concentration not listed); cell-based PrP 5' UTR mRNA reporter, plate reader; in the data active = inhibition above about 52%; note: 0 = median of the neutral control wells
MazEF act = activators of E. coli MazEF toxin-antitoxin RNase; P0AE70; FAM/BHQ RNA-DNA oligo cleavage fluorescence, 5 h; activation, % at 20 µM; 350,000 compounds, 0.32% hits; AID 504720; in the data active = activation above about 50%
Target sequence (P0AE70 whole entry, looked up): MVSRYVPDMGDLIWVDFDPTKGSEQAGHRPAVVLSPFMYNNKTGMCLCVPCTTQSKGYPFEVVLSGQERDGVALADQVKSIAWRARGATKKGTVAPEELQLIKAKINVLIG
SARS 3CLpro inh-1 = SARS-CoV 3CLpro protease inhibition; recombinant SARS-CoV 3CLpro, quenched FRET peptide cleavage; inhibition, % at 6 µM; 290,000 compounds, 0.14% hits; AID 1706; in the data active = inhibition above about 12%
PrPC TRFRET = reduces human prion protein on the cell surface. P04156. cell surface PrPC, TR-FRET read-out. inhibition, % at 13.8 µM. 370,000 compounds, 0.43% hits. AID 720596; in the data active = inhibition above about 24%; note: 0% = median of the test wells and 100% = reference compound wells
DUSP3 inh = blocks human VHR1 dual specificity phosphatase | P51452 | 290,000 compounds, 0.52% hits | AID 1654 | recombinant VHR phosphatase, pNPP absorbance | inhibition, % at 13.3 µM; in the data active = inhibition above about 50%
Target sequence (P51452 whole entry, looked up): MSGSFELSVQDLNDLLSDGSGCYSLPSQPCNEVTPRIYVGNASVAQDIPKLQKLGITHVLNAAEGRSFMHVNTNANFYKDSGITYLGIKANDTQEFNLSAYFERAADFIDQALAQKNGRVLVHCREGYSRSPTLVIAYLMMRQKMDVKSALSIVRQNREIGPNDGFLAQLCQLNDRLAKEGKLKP
SARS 3CLpro inh-2 = SARS 3CLpro inhibition, confirmation assay. shares compounds with SARS 3CLpro inh-1. QFRET protease activity assay. inhibition, % at 6 µM. 380 compounds, 36% hits. AID 1879; in the data active = inhibition above about 13%
Starred values were filed as active, the others as inactive; . = not tested or not shown. In the library only some 1.5% were active in any assay of this set; here they are far more common.

SMILES	Mtb hypoxia rep	PrP 5UTR inh	MazEF act	SARS 3CLpro inh-1	PrPC TRFRET	DUSP3 inh	SARS 3CLpro inh-2
CCC(C)c1ccc(N(C(=O)c2ccco2)C(C(=O)NC2CCCC2)c2cccnc2)cc1 (stereo unspecified)	17	-22	5	75*	4	1	75*
O=C(Nc1cc(Sc2ccccn2)cc([N+](=O)[O-])c1)c1ccc(Cl)cc1	.	6	17	4	0	33	.
N#Cc1c(-c2ccccc2)nc(SCC(=O)Nc2ccc(OC(F)(F)Cl)cc2)[nH]c1=O	7	-17	1	16*	18	.	1
O=C(O)c1ccccc1NS(=O)(=O)c1ccc(NNC(=S)Nc2ccc(OC(F)F)cc2)c([N+](=O)[O-])c1	9	-12	-7	13*	-36	10	3
O=C(O)CSCC(=O)N(Cc1ccccc1)c1nc(-c2ccccc2)c(-c2ccccc2)s1	.	-16	-17	12*	7	17	5
COc1ccccc1/C=C1\SC(=S)N(CCC(=O)NNC(=O)c2ccccc2OC)C1=O	6	-17	-8	14*	0	21	0
CC1CN(C(C)CO)C(=O)c2cccc(NC(=O)Cc3ccccc3)c2OC1CN(C)S(C)(=O)=O (stereo unspecified)	11	.	.	.	.	.	.
COc1ccc2c(c1)OCC1C2N2C(=O)c3ccc(C)cc3NC(=O)[C@@]2(C)C1c1ccccc1 (stereo partly specified)	-7	.	.	.	.	.	.
CCOc1cc(C(N)=O)cc(Br)c1OC	2	-1	2	15*	3	9	-1
COc1ccccc1/C=C/C(=O)c1cc(Br)ccc1OC(=O)c1ccco1	.	-9	-5	15*	-5	.	50*
O=C(Cn1nnc2ccccc21)N/N=C\c1cccs1	.	-2	-5	14*	-2	7	16*
CC(C)(C)OC(=O)Nc1ccc(C(NC(=O)OC(C)(C)C)C(=O)OC(C)(C)C)cc1 (stereo unspecified)	10	.	.	.	.	.	.
CC(C)(C)c1ccc(NC(=O)CSc2n[nH]c(=O)n2-c2cccnc2)cc1	-7	-22	6	12*	5	-4	-3
CCc1nnc(NS(=O)(=O)c2ccc(NC(=O)/C=C/c3ccccc3Cl)cc2)s1	7	-47	-5	13*	-5	30	10
CN1CCN2c3ccc(N)cc3CC3(C(=O)NC(=O)NC3=O)C2C1 (stereo unspecified)	7	.	-1	22*	2	16	63*
Cc1ccccc1CN1C(=O)CN(S(C)(=O)=O)CC1(C)C(=O)Nc1c(C)cccc1C (stereo unspecified)	.	.	.	.	-7	.	.
O=c1cc(CSc2nc3ccccc3[nH]2)c2ccccc2[nH]1	0	.	3	-2	-1	15	.
CCOC(=O)C(=NNc1ncnc2ccccc12)c1ccc(C)cc1	-3	.	.	.	.	.	.
O=C(Cc1c(F)cccc1Cl)NCCCn1ccnc1	12	-4	4	38*	-5	13	-5
CC(=NNC(N)=O)C1CC(CC(C)C)C(=O)O1 (stereo unspecified)	-1	.	.	.	.	.	.
Cc1cc(C)cc(NS(=O)(=O)c2ccc3[nH]cc(C(=O)N4CCc5ccccc54)c(=O)c3c2)c1	12	0	-1	14*	-1	-2	-2
O=C(CCS(=O)(=O)c1ccccc1)N1CCN(c2ccc(F)cc2)CC1	2	-19	-2	13*	-6	0	-1
COc1cccc(C(C(=O)NCC2CCCO2)N(C(=O)Cn2nnc3ccccc32)c2ccc(NC(C)=O)cc2)c1 (stereo unspecified)	2	-12	11	31*	7	28	34*
O=C(Cc1ccc(NC(=O)C2CCN(C(=O)c3ccccc3)CC2)cc1)Nc1ccc(C(=O)N2CCOCC2)cc1	-4	-19	3	.	0	.	.
CC(Cc1ccccn1)NC(=O)c1ccc(OC2CCN(CCc3ccccc3)CC2)cc1 (stereo unspecified)	-3	-35	4	-4	-7	21	.
SMILES	Mtb hypoxia rep	PrP 5UTR inh	MazEF act	SARS 3CLpro inh-1	PrPC TRFRET	DUSP3 inh	SARS 3CLpro inh-2
CCOC(=O)CC(=NNc1ncnc2ccccc12)c1ccccc1	5	.	.	.	.	.	.
CN(C)S(=O)(=O)c1cccc(NC(=O)CSc2cccc3cccnc23)c1	-2	-7	9	17*	4	1	35*
NC(=O)CCn1c(C(=O)c2cccc([N+](=O)[O-])c2)c2ccccc2[n+]1[O-]	3	-8	1	26*	-18	29	26*
NC(=O)c1sc2nc3c(c(-c4ccco4)c2c1N)CCCC3	2	8	9	-2	-3	11	.
Cc1ccc(C(=O)c2c3ccc(C(F)(F)F)cc3[n+]([O-])n2CCC(N)=O)cc1	7	-34	-2	27*	8	2	21*
O=C(/C=C/c1ccccc1Cl)Nc1cccnc1	7	-38	9	16*	-11	22	21*
COc1cc(/C=N\NC(=O)Cn2nnc3ccccc32)cc(OC)c1OC	.	-22	3	37*	-1	12	57*
Cc1ccc(C(=O)C2=C(O)C(=O)N(Cc3cccnc3)C2c2ccc(OC(C)C)cc2)o1 (stereo unspecified)	4	4	-2	13*	2	-20	-7
O=C(CC1CC=CCCC(Cc2ccc(F)cc2)C(=O)OC(c2ccccc2)CNC1=O)NC(CO)Cc1ccccc1 (stereo unspecified)	-14	.	.	.	.	.	.
O=C(CCl)N=c1sccn1Cc1ccc(Cl)cc1Cl	18	-30	-4	33*	-3	20	63*
CCOc1cc(C(C(=O)NCC2CCCO2)N(C(=O)Cn2nnc3ccccc32)c2ccc(C(C)=O)cc2)ccc1O (stereo unspecified)	-6	-8	5	5	2	12	.
CON=C(C)C(Cc1ccc(Cl)nc1)Cc1ccc(Cl)nc1	5	.	.	.	.	.	.
O=[N+]([O-])c1ccccc1/C=C/C=N/n1c(-c2ccco2)n[nH]c1=S	.	-8	2	15*	-19	15	4
COc1ccc(CNC(=O)C2CCN(S(=O)(=O)c3c(C)n[nH]c3C)CC2)cc1	.	-18	-3	1	1	27	.
COc1ccc(CCC(=NO)C2(O)CCCCC2)cc1	16	.	.	.	.	.	.
CCC1CCC(N2CCN(c3ccc([N+](=O)[O-])cc3)CC2)CC1 (stereo unspecified)	2	9	5	13*	0	-7	0
CCc1ccc(S(=O)(=O)N=C2C=C(Sc3ncn[nH]3)C(=O)c3ccccc32)cc1	-3	.	.	.	.	.	.
O=C(O)c1[nH]c2ccccc2c1C(c1cc(Br)ccc1O)c1c(C(=O)O)[nH]c2ccccc12	14	-7	-1	14*	3	18	15*
Cc1cc(Cl)ccc1OC(C)C(=O)Nc1ccc(S(=O)(=O)Nc2cnc3ccccc3n2)cc1 (stereo unspecified)	.	-22	1	12*	3	9	8
CC[C@]12CCCN3CCc4c(n(c5ccccc45)[C@](O)(C(=O)OC)C1)C32 (stereo partly specified)	5	.	.	.	.	.	.
